Records with an inconclusive call do not appear. Calls of active or inactive are those of the source. Unless noted, calls come from the whole dose curve; as a rule, active = well fitted curve in the direction sought with a large enough effect; inconclusive = small, poorly fitted or top-dose-only effect, or another doubt; inactive = no such curve, though single readings can be large; an effect the other way counts as inactive or inconclusive.
Tests used:
[1] = NS1 protein of Zika virus - qHTS assay to identify small molecule inhibitors in human HEK 293 cells (AID 1347053); note: series mostly up to about 46 µM; nearly all actives have a fitted effect of over 55% in size
How it was run: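 Inhibition of NS1 expression was scored in HEK 293 cells given compound 1 h ahead of MR766 virus (MOI = 0.5). Following 24 h at 37 C, two anti-NS1 antibodies generated a TR-FRET signal, scaled between uninfected and infected controls.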

[2] = qHTS for Inhibitors of the Functional Ribonucleoprotein Complex (vRNP) of Lassa (LASV) Arenavirus: LASV Primary Screen - GLuc reporter signal (AID 1347082; calls by dose curve; tested in HEK293 reporter line; note: series mostly up to about 57 µM; nearly all actives have a fitted effect of over 60% in size)
[3] = qHTS for Inhibitors of the Functional Ribonucleoprotein Complex (vRNP) of Lassa (LASV) Arenavirus: Viability assay - alamar blue signal for LASV Primary Screen (AID 1347083; calls by dose curve; tested in HEK293 reporter line; note: series mostly up to about 57 µM; nearly all actives have a fitted effect of over 80% in size)
[4] = qHTS for Inhibitors of the Functional Ribonucleoprotein Complex (vRNP) of Lymphocytic Choriomeningitis Arenaviruses (LCMV): Viability assay - alamar blue signal for LCMV Primary Screen (AID 1347085; calls by dose curve; tested in HEK293 reporter line; note: series mostly up to about 57 µM; nearly all actives have a fitted effect of over 80% in size)
[5] = biological target: Nucleoprotein (Lymphocytic choriomeningitis virus (strain Armstrong)) (UniProt P09992); test: qHTS for Inhibitors of the Functional Ribonucleoprotein Complex (vRNP) of Lymphocytic Choriomeningitis Arenaviruses (LCMV): LCMV Primary Screen - GLuc reporter signal (AID 1347086; calls by dose curve; note: series mostly up to about 57 µM; nearly all actives have a fitted effect of over 70% in size)
[6] = qHTS of pediatric cancer cell lines to identify multiple opportunities for drug repurposing: Primary screen for TC32 cells (AID 1347089); note: nearly all actives have a fitted effect of over 60% in size
How it was run: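 A viability screen of TC32 cells was run over 48 h, with primary MIPE doses spanning 0.78 nM–46 µM and NPC doses 0.59 nM–46 µM. ATP luminescence (CellTiter-Glo) served as the read-out.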

[7] = qHTS of pediatric cancer cell lines to identify multiple opportunities for drug repurposing: Primary screen for DAOY cells (AID 1347090); note: series mostly up to about 46 µM; nearly all actives have a fitted effect of over 55% in size
How it was run: (§1)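 Viability measured as metabolically active cells via CellTiter-Glo luminescence following 48 hours of compound exposure, 11-point dilutions in confirmatory testing. 500-1,000 cells/well plated 5 hours before dosing; controls were DMSO and 2.3 µM bortezomib.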

[8] = qHTS of pediatric cancer cell lines to identify multiple opportunities for drug repurposing: Primary screen for SJ-GBM2 cells (AID 1347091)
How it was run: as §1

[9] = qHTS of pediatric cancer cell lines to identify multiple opportunities for drug repurposing: Primary screen for A673 cells (AID 1347092); note: nearly all actives have a fitted effect of over 45% in size
How it was run: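 Titration-based qHTS on A673 cells: MIPE compounds spanned 11 points (0.78 nM to 46 µM final), NPC compounds 8 points (0.59 nM to 46 µM final). Viability after 48 h was measured by ATP luminescence.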

[10] = qHTS of pediatric cancer cell lines to identify multiple opportunities for drug repurposing: Primary screen for SK-N-MC cells (AID 1347093); note: series mostly up to about 46 µM
How it was run: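 Metabolically active cells were quantified by ATP-dependent luminescence (CellTiter-Glo, 15 min at room temperature) following 48 h treatment. Cells had been plated at 500-1,000 per well and settled for 5 h beforehand.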

[11] = qHTS of pediatric cancer cell lines to identify multiple opportunities for drug repurposing: Primary screen for BT-37 cells (AID 1347094); note: series mostly up to about 57 µM
How it was run: (§2)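 Plated cells (500-1,000 per well, growth media) were allowed to settle for 5 hours, treated with compound dilutions for 48 hours, then lysed with CellTiter-Glo for 15 min at room temperature before luminescence reading.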

[12] = qHTS of pediatric cancer cell lines to identify multiple opportunities for drug repurposing: Primary screen for NB-EBc1 cells (AID 1347095)
How it was run: as §2

[13] = qHTS of pediatric cancer cell lines to identify multiple opportunities for drug repurposing: Primary screen for U-2 OS cells (AID 1347096); note: nearly all actives have a fitted effect of over 50% in size
How it was run: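 Viability after 48 h compound treatment at 37C, 500-1,000 cells/well, read as ATP luminescence with CellTiter-Glo. Primary screens used 11-point (MIPE, 0.78 nM-46 µM) or 8-point (NPC, 0.59 nM-46 µM) final concentrations; follow-up screens used 11-point dilutions.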

[14] = qHTS of pediatric cancer cell lines to identify multiple opportunities for drug repurposing: Primary screen for SK-N-SH cells (AID 1347098);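 note: DMSO served as neutral control and bortezomib at 2.3 µM as positive control; nearly all actives have a fitted effect of over 65% in size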
How it was run: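 Cells (500-1,000/well) rested 5 h, then received compounds for 48 h; metabolically active cells were measured by CellTiter-Glo luminescence. Final concentrations spanned up to 46 µM (MIPE, 11-point) or 0.59 nM-46 µM (NPC, 8-point) in primary screens, 11-point in follow-ups.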

[15] = qHTS of pediatric cancer cell lines to identify multiple opportunities for drug repurposing: Primary screen for NB1643 cells (AID 1347099); note: nearly all actives have a fitted effect of over 50% in size
How it was run: as §2

[16] = qHTS of pediatric cancer cell lines to identify multiple opportunities for drug repurposing: Primary screen for Saos-2 cells (AID 1347097); note: nearly all actives have a fitted effect of over 40% in size
How it was run: as §2

[17] = biological target: T1, Tyrosine-protein phosphatase non-receptor type substrate 1 (Homo sapiens) + Leukocyte surface antigen CD47 (Homo sapiens) (UniProt P78324+Q08722); test: CD47-SIRPalpha protein protein interaction - LANCE assay qHTS validation (AID 1347057; active = well fitted curve in the direction sought with a large enough effect in the signal ratio, with a control signal flat, not every such curve was filed as active; the % refers to the signal ratio; note: series mostly up to about 38 µM)
How it was run: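 First, His-tagged CD47 and Eu-labelled anti-His antibody met the compound for 30 min; next, site-specifically biotinylated SIRPalpha was added for 30 min; finally streptavidin-APC was added before reading the TR-FRET ratio.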

[18] = biological target: T1, Tyrosine-protein phosphatase non-receptor type substrate 1 (Homo sapiens) + Leukocyte surface antigen CD47 (Homo sapiens); test: CD47-SIRPalpha protein protein interaction - HTRF assay qHTS validation (AID 1347058; active = well fitted curve in the direction sought with a large enough effect in the signal ratio, not every such curve was filed as active; the % refers to the signal ratio;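 note: recombinant soluble extracellular CD47 with His tag and biotinylated SIRPalpha domains; series mostly up to about 38 µM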)
How it was run: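 TR-FRET read (Ch1/Ch2 ratio) of soluble extracellular CD47 and Avi-biotinylated SIRPalpha domains in PBS pH 7.4 with 0.05% IGEPAL; 7-point compound titration. Sequential 30 min room-temperature steps; non-biotinylated SIRPalpha as control inhibitor.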

[19] = biological target: T1, Tyrosine-protein phosphatase non-receptor type substrate 1 (Homo sapiens) + Leukocyte surface antigen CD47 (Homo sapiens); test: CD47-SIRPalpha protein protein interaction - Alpha assay qHTS validation (AID 1347059);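 note: bead proximity luminescence from CD47 binding SIRPalpha after compound preincubation with SIRPalpha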
How it was run: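 Biotinylated Avi-tagged SIRPalpha (25 nM) preincubated 30 min with compound, then His-tagged CD47 (12.5 nM) added 30 min; AlphaScreen with Ni-NTA acceptor and streptavidin donor beads. PBS pH 7.4, 0.05% IGEPAL, room temperature; 7-point titrations.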

[20] = biological target: Parathyroid hormone/parathyroid hormone-related peptide receptor (Homo sapiens) (UniProt Q03431); test: qHTS for PTHR1 Agonists: Optimization Screen against the NCGC LOPAC library (AID 1347079);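 note: GloSensor cAMP luminescence in HEK-293 GP2 cells expressing human PTHR1 with IBMX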
How it was run: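 Agonist readout: GloSensor cAMP luminescence, read after 15 min at room temperature. HEK-293-derived GP2 line carries PTHR1; compounds tested as a titration for 1 hr at 37C in presence of IBMX. M-PTH (1-15) served as control.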

Measured: Potency

Chain of Nucleoprotein (Lymphocytic choriomeningitis virus (strain Armstrong)) (P09992 whole entry, looked up): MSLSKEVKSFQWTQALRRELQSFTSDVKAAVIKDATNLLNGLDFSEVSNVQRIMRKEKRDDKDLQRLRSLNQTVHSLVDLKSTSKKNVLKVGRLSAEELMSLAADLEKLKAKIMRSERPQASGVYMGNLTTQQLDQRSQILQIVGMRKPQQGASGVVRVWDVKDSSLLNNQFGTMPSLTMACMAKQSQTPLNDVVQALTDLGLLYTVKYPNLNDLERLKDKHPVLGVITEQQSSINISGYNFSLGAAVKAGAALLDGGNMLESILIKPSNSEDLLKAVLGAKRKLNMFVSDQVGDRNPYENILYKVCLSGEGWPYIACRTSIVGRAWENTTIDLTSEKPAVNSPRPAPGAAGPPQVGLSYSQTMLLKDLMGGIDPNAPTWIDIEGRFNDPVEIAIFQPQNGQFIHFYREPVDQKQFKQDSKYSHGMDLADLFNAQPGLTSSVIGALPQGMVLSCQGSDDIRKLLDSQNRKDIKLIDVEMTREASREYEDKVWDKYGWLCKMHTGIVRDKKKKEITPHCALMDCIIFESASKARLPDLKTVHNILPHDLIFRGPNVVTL
T1 sequence (P78324 whole entry, looked up): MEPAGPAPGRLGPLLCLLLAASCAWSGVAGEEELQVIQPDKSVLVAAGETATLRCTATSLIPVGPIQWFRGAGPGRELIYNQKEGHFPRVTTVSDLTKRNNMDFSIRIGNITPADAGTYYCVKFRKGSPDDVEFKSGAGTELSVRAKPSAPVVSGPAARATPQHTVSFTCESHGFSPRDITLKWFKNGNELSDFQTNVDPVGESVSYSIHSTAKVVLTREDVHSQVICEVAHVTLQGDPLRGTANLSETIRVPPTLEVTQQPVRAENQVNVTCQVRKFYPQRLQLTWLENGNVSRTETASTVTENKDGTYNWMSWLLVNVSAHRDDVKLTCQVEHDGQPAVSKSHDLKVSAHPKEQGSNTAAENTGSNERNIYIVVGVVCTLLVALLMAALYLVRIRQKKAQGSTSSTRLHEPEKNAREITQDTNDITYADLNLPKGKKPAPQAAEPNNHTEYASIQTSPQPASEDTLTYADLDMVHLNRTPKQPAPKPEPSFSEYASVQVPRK
T1 sequence (Q08722 whole entry, looked up): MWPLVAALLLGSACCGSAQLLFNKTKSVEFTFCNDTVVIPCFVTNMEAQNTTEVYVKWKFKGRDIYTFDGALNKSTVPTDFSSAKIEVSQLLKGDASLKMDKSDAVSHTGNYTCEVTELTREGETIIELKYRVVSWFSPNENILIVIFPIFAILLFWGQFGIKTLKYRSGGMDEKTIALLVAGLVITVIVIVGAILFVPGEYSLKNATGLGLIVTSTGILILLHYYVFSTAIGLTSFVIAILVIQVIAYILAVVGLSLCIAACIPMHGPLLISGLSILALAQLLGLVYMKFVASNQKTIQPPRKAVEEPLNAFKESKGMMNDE
Chain of Parathyroid hormone/parathyroid hormone-related peptide receptor (Homo sapiens) (Q03431 whole entry, looked up): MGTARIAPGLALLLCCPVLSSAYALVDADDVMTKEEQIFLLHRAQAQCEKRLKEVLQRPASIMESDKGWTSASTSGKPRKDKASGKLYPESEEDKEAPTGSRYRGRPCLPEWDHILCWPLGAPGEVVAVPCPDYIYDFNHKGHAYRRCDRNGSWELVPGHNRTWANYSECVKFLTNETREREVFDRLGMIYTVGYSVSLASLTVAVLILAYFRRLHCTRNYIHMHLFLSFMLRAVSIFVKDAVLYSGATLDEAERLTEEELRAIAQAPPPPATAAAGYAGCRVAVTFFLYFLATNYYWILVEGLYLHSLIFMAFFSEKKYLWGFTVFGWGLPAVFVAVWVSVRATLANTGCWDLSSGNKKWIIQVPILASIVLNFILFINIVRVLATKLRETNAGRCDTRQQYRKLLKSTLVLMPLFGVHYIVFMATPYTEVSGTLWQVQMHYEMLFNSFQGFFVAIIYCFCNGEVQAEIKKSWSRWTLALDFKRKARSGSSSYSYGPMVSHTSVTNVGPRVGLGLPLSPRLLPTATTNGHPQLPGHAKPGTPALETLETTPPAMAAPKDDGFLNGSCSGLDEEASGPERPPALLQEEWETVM

C=CCN1CC[C@]23CCCC[C@H]2[C@H]1Cc1ccc(O)cc13
not listed: [16] | [17] | [18] | [19] | [20]
inactive: all other assays above

COc1cc(CC#N)cc(OC)c1OC
not listed: [17] | [18] | [19] | [20]
inactive: all other assays above

CC1=C2[C@H]3OC(=O)[C@@H](C)[C@@H]3CC[C@@]2(C)C=CC1=O
not listed: [16] | [17] | [18] | [19] | [20]
inactive: all other assays above

c1cc2c(c(N3CCNCC3)c1)OCCO2
not listed: [17] | [18] | [19] | [20]
inactive: all other assays above

CCCOC(=O)Cc1ccc(OCC(=O)N(CC)CC)c(OC)c1
not listed: [17] | [18] | [19] | [20]
inactive: all other assays above

NC(=O)OCCCc1ccccc1
not listed: [17] | [18] | [19] | [20]
inactive: all other assays above

CC(C)(O)C(Cl)(Cl)Cl
not listed: [17] | [18] | [19] | [20]
inactive: all other assays above

C[N+]1(CCC(C(N)=O)(c2ccccc2)c2ccccc2)CCCCC1
not listed: [17] | [18] | [19] | [20]
inactive: all other assays above

CC(Cc1ccc2c(c1)OCO2)NO (stereo not drawn)
not listed: [13] | [17] | [18] | [19] | [20]
inactive: all other assays above

O=C(O)CCCCCCNC1c2ccccc2CCc2ccccc21
not listed: [16] | [17] | [18] | [19] | [20]
inactive: all other assays above

COC(=O)C1=CCCN(C)C1
not listed: [7] | [10]
inactive: all other assays above

Oc1c(Br)cc(Br)cc1Br
not listed: [13] | [17] | [18] | [19] | [20]
inactive: all other assays above

CC(CC(C(N)=O)(c1ccccc1)c1ccccc1)N(C)C (stereo not drawn)
not listed: [17] | [18] | [19] | [20]
inactive: all other assays above

Cc1c(Cl)c(=O)oc2cc(OP(=O)(OCCCl)OCCCl)ccc12
not listed: [17] | [18] | [19] | [20]
inactive: all other assays above

CCc1ccc(C2CCNCC2)cc1
not listed: [13] | [17] | [18] | [19] | [20]
inactive: all other assays above

CCN(CC)C(C)C(=O)c1ccccc1 (stereo not drawn)
not listed: [17] | [18] | [19] | [20]
inactive: all other assays above

C[N+](C)(C)CCOC(=O)C(O)(c1ccccc1)c1ccccc1
not listed: [17] | [18] | [19] | [20]
inactive: all other assays above
